Experimental findings from PubChem BioAssay (NCATS) are described below.

Assay [1] addresses Single-stranded DNA cytosine deaminase (Homo sapiens) (UniProt Q9GZX7). Kind of assay: Validation qHTS assay for inhibitors of Activation Induced Cytidine Deaminase (AID): AID signal (AID 1347429). The gist of the method:
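AID+UDG coupled FRET deamination; cpds up to 114 uM final; DJC20/DJC23 substrate, 4 hr RT; NaOH stop, 30 min RT; read Ex 540/Em 590.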
Background: Quantitative high-throughput screening tests each substance at several concentrations.

The target in assay [2] is Calcium and integrin-binding protein 1 (Homo sapiens) (UniProt Q99828). Nature of the assay: Validation qHTS for Identification of Calcium Integrin Binding protein 1 (CIB1) Competitor (AID 1508618). The gist of the method: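 CIB1-GST (1 uM final) in 5 mM HEPES pH 7.4, 125 mM NaCl, 5 mM CaCl2, 0.01% Tween20 was preincubated 15 min at room temperature with compound (up to 114 uM), then FITC-alphaIIb peptide (100 nM) added for 15 min; fluorescence polarization read.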

The target is the same in assay [3]. Nature of the assay: Primary qHTS for Identification of Calcium Integrin Binding Protein 1 (CIB1) Competitor (AID 1508620). Also: top concentration of the series differs between compounds. The gist of the method: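 Fluorescence polarization competition: GST-tagged CIB1 (1 uM final) preincubated with compound 15 min at room temperature, then FITC-labelled alphaIIb peptide (100 nM final) added. After 15 min at room temperature, polarization read at Ex 480/Em 540.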

Assay [4] can be described thus: Primary qHTS for small molecule stabilizers of the endoplasmic reticulum resident proteome: Secreted ER Calcium Modulated Protein (SERCaMP) assay (AID 1508630). Also: potency is read from the fitted curve at half-maximal effect. The gist of the method:
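The SH-SY5Y reporter protocol was run at 3 concentrations up to 38.3 uM (primary) or 11 concentrations (follow-up): 16 h compound, 100 nM thapsigargin for 4 h, then extracellular luciferase luminescence.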

Assay [5] can be described thus: Primary qHTS for inhibitors of La Crosse Virus (LACV) - induced cell death in SH-SY5Y cells (AID 1508616).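 Also: top concentration of the series differs between compounds; higher means more rescue of cells from virus-induced death.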 The gist of the method: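 Cytopathicity rescue screen: compounds pinned onto SH-SY5Y cells, which are then infected with LACV (MOI 0.01) and held 6 days at 37C. Percent activity is scaled between infected DMSO control and uninfected DMSO control.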
Assay [6] in a line: A High-Content qHTS Against Drug Library for the Identification of Small Molecules that Inhibit DYT1 Early Onset Primary Dystonia-Associated Cell Pathology (AID 1645839; calls by dose curve; also: series mostly up to about 46 µM). The gist of the method: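 Cells were seeded and left for 24 h, then dosed with compound alongside tetracycline induction of mutant EGFP-TorsinA. They were incubated for 48 h, fixed in 4% paraformaldehyde, permeabilized and imaged for mislocalization (%pathology) and cell count.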

The target in assay [7] is Calcium and integrin-binding protein 1 (Homo sapiens) (UniProt Q99828). Kind of assay: Confirmatory qHTS for Identification of Calcium Integrin Binding Protein 1 (CIB1) Competitor (AID 1508617). Also: nearly all actives have a fitted effect of over 65% in size. The gist of the method: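 Fluorescence polarization competition: CIB1-GST (1 uM final) in 5 mM HEPES pH 7.4, 125 mM NaCl, 5 mM CaCl2, 0.01% Tween20 preincubated 15 min RT with compound (up to 114 uM), then FITC-alphaIIb peptide (100 nM) added, 15 min RT.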

Assay [8] can be described thus: Counterscreen qHTS for small molecule stabilizers of the endoplasmic reticulum resident proteome: GLuc-NoTag assay (AID 1508627). Also: potency is read from the fitted curve at half-maximal effect. The gist of the method:
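Counterscreen line: SH-SY5Y-GLuc-NoTag. Seed, 5 h; compound, 19 h; thapsigargin 100 nM, 4 h; 37C/5% CO2. Readout: secreted GLuc luminescence, coelenterazine 0.07x final, no lysis.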

Assay [9] is described as follows: Confirmatory qHTS for small molecule stabilizers of the endoplasmic reticulum resident proteome: Secreted ER Calcium Modulated Protein (SERCaMP) assay (AID 1508628). Also: nearly all actives have a fitted effect of over 40% in size. Also: potency is read from the fitted curve at half-maximal effect. The gist of the method: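 GLuc-SERCaMP-expressing SH-SY5Y cells, pretreated 16 h with compound, are challenged with thapsigargin to empty ER calcium stores; after 4 h, coelenterazine is added directly to the medium and luminescence is imaged.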

Assay [10] in a line: Cell Viability qHTS for small molecule stabilizers of the endoplasmic reticulum resident proteome (AID 1508629).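 Also: human SH-SY5Y neuroblastoma cells carrying the GLuc-SERCaMP reporter; compound exposure about 46 h in total before the viability read.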 The settings on record: cell viability counter-screen, 100 nM thapsigargin for final 4 h.

The structures appear in SMILES notation. Unmarked numbers belong to inactive results. Inconclusive results are not listed. A call without a number means that no potency is given here. The source made the active and inactive calls. Unless noted, calls follow the shape of the dose curve; as a rule, active = well fitted curve in the direction sought with a large enough effect; inconclusive = small, poorly fitted or top-dose-only effect, or another doubt; inactive = no such curve, though single readings can be large; an effect the other way counts as inactive or inconclusive.

Chain of Calcium and integrin-binding protein 1 (Homo sapiens) (Q99828 whole entry, looked up): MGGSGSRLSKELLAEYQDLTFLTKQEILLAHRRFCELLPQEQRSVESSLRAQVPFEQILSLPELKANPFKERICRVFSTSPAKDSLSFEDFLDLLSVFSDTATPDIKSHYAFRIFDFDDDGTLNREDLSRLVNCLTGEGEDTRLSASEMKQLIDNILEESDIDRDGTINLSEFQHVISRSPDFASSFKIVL
Chain of Single-stranded DNA cytosine deaminase (Homo sapiens) (Q9GZX7 whole entry, looked up): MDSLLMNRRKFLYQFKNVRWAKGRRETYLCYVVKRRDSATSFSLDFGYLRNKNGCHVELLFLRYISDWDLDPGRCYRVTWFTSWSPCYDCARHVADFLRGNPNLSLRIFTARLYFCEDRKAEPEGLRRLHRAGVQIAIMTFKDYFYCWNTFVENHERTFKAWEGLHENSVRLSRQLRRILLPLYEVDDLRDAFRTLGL

In the case of `C=CCc1cccc(C=NNC(=O)CN2CCN(Cc3ccccc3)CC2)c1O`, the call in [1] and in assay [2] was inactive. Moreover, the Potency result in assay [3] and in assay [4] was “inactive” each time.

For the compound `O=C1CCCC(=O)C1C(=O)c1ccc(C(F)(F)F)cc1[N+](=O)[O-]`, the Potency entry in assay [3] is “inactive”.

Regarding `COc1ccc(CCC(=O)Nc2nc3ccc(Cl)cc3s2)cc1OC`, in [3], the Potency result is “inactive”.

For the compound `Clc1ccc(COC(Cn2ccnc2)c2ccc(Cl)cc2Cl)c(Cl)c1` (centres undefined), the Potency entry in assay [3] is “inactive”.

Turning to `Cc1nn(Cc2ccccc2Cl)c(C)c1CN(C)CC(O)COc1ccc(Cl)cc1` (centres undefined), in [3], the Potency result is “inactive”.

`OC[C@H]1O[C@@H](OCCc2ccc(O)cc2)[C@H](O)[C@@H](O)[C@H]1O`: the outcome in assay [5] and in [6] was inactive.

In the case of `CCOC(=O)c1c(CSc2ccccc2)n(C)c2cc(Br)c(O)c(CN(C)C)c12`, the Potency entry in assay [3] was “inactive”.

For the compound `COc1cc(N2CCN(C)CC2)ccc1Nc1nc(N)c(C(=O)c2c(Cl)cccc2Cl)s1`, the Potency result in [3] is “inactive”.

As for `Cc1nc(C(=O)NCC(=O)O)c(O)c2ccc(Oc3ccccc3)cc12`, the Potency entry in assay [7] was “inactive”.

Consider `CC[C@]1(O)C[C@H]2CN(CCC3=c4ccccc4=N[C]3[C@@](C(=O)OC)(c3cc4c(cc3OC)N(C)[C@H]3[C@@](O)(C(N)=O)[C@H](O)[C@]5(CC)C=CCN6CC[C@]43[C@@H]65)C2)C1`, for which the Potency result in assay [3] is “inactive”.

As to `O=C(Nc1cccc2c(=O)cc(-c3nn[nH]n3)oc12)c1ccc(OCCCCc2ccccc2)cc1`, the result in assay [5] and in assay [6] was inactive. The Potency result in [3] and in assay [4] was “inactive” each time.

On to `CCNC(=O)CCCC=CC[C@@H]1[C@H](C=CC(O)CCc2ccccc2)[C@@H](O)C[C@@H]1O` (some centres undefined), for which the Potency result in assay [3] is “inactive”.

As for `CC(C)C[C@H](NC(=O)c1cc2ccccc2s1)C(=O)N1CCN(C(=O)[C@H](CO)NS(=O)(=O)c2ccc(Cl)cc2Cl)CC1`, in assay [3], the Potency entry is “inactive”. Also, the Potency in [8] is 44.7 µM (active); in assay [9] it was 15.8 µM (active); in [4] it was 23.7 µM (active).

As for `O=[N+]([O-])c1ccc(Nc2ccccc2-c2ccccc2)c2nonc12`, the Potency result in assay [3] and in assay [4] was “inactive” in each case.

With `CCCCCCCCCCCCCCCC(=O)O[C@H]1[C@@H](O)[C@@H](O)[C@@H]([C@H](NC(=O)[C@@H]2C[C@@H](CCC)CN2C)[C@H](C)Cl)O[C@@H]1SC`, the Potency result in assay [3] and in assay [4] was “inactive” throughout.

Take `Cc1ccc(C2=Nc3ccc(Cl)cc3OC2)cc1`: the Potency entry in assay [3] and in assay [4] was “inactive” in each case.

For `COc1cc2c(cc1OC)CC(=O)N(CCCN(C)C[C@H]1Cc3cc(OC)c(OC)cc31)CC2`, the Potency result in [3] and in assay [4] was “inactive” each time.

Turning to `CCCCC(C=O)NC(=O)C(CC(C)C)NC(=O)OCc1ccccc1` (centres undefined), the Potency result in [3] and in assay [4] was “inactive” throughout.

Take `Cc1nc2c([nH]1)CCN(C(=O)c1ccc(NC(=O)c3ccccc3-c3ccccc3)cc1)c1ccccc1-2`: in [3], the Potency entry is “inactive”.

As to `COc1cccc(OC)c1-c1cc(C(=O)NC2(C(=O)O)C3CC4CC(C3)CC2C4)nn1-c1ccnc2cc(Cl)ccc12` (centres undefined), the Potency entry in assay [3] and in [4] was “inactive” in each case.

On to `CN1CC(=O)N2C(Cc3c([nH]c4ccccc34)[C@H]2c2ccc3c(c2)OCO3)C1=O` (some centres undefined), for which the Potency result in assay [3] and in [4] was “inactive” throughout.

Regarding `O=C(Nc1ccccc1)Nc1ccc(-c2ccc(C(=O)[C@H]3CCC[C@H]3C(=O)O)cc2)cc1`, the Potency entry in assay [3] is “inactive”.

As for `CCC(C)SSc1ncc[nH]1` (centres undefined), the Potency result in assay [3] and in assay [4] was “inactive” each time.

In the case of `Cc1ccc(NC(=O)c2cccc(N(C)C)c2)cc1NC(=O)c1ccc(O)cc1`, the Potency result in assay [3] is “inactive”.

As for `CC(=O)N1CCN(c2ccc(OCc3nn(C)c(C)c3-c3cccc4c(CCCOc5cc(C)c(Cl)c(C)c5)c(C(=O)O)n(Cc5cccnc5)c34)cc2)CC1`, the Potency result in assay [3] and in [4] was “inactive” each time.

Regarding `CCOC(=O)N1CCN([N+]([O-])=NOc2cc(ON=[N+]([O-])N3CCN(C(=O)OCC)CC3)c([N+](=O)[O-])cc2[N+](=O)[O-])CC1`, in [3], the Potency result is “inactive”.

For `CNC(=O)c1cc(Oc2ccc(NC(=O)Nc3ccc(Cl)c(C(F)(F)F)c3)c(F)c2)ccn1`, the Potency entry in [3] and in [4] was “inactive” each time.

`CCC[C@@H](NC(=O)[C@@H]1[C@H]2CCC[C@@H]2CN1C(=O)[C@@H](NC(=O)[C@@H](NC(=O)c1cnccn1)C1CCCCC1)C(C)(C)C)C(=O)C(=O)NC1CC1`: the Potency result in assay [3] and in assay [4] was “inactive” each time.

As for `Cc1cccc(-c2[nH]c(C(C)(C)C)nc2-c2ccc3c(c2)OCO3)n1`, in assay [3], the Potency entry is “inactive”.

On to `COc1ccc(-c2ccc3ncc4c(c3c2)n(-c2ccc(N3CCNCC3)c(C(F)(F)F)c2)c(=O)n4C)cn1`, for which the Potency result in assay [3] and in assay [4] was “inactive” each time.

As for `CCc1cc(-c2n[nH]c(C)c2-c2ccc3c(c2)OCCO3)c(O)cc1O`, the Potency result in assay [3] and in assay [4] was “inactive” in each case.

Take `O=S(=O)(NCCNCC=Cc1ccc(Br)cc1)c1cccc2cnccc12`: the Potency entry in assay [3] and in [4] was “inactive” each time.

For the compound `COc1ccc2nc3cc(Cl)ccc3c(Nc3cc(CN4CCCC4)c(O)c(CN4CCCC4)c3)c2n1`, the Potency result in [3] and in assay [4] was “inactive” in each case.

As for `N#CC1(c2cccc(C(=O)Nc3cc(Oc4ccc5nc(NC(=O)C6CC6)sc5n4)ccc3F)c2Cl)CC1`, the Potency result in assay [3] was “inactive”.

On to `CC(C)=CCCC(C)=CCCC(C)=CCCC(C)=CCCC(C)=CCCC(C)=CCCC(C)=CCCC(C)=CCCC(C)=CCO`, for which the Potency result in assay [3], in assay [8] and in assay [9] was “inactive” in each case. Further, the max response in [10] is 2.98%.

For the compound `CN(C)CCOc1ccc(-c2nc(-c3ccc4c(c3)CCC4=NO)c(-c3ccncc3)[nH]2)cc1`, the Potency result in assay [3] and in [4] was “inactive” throughout.

`Cc1cc(OCCCS(C)(=O)=O)cc(C)c1-c1cccc(COc2ccc3c(c2)OC[C@H]3CC(=O)O)c1`: the Potency result in [3] and in [4] was “inactive” in each case.

Consider `O=C1CN2Cc3c(ccc(Cl)c3Cl)N=C2N1`, for which the Potency entry in assay [3] and in [4] was “inactive” each time.
